An excerpt weighted towards active compounds, which were near 9.2% of everything screened.
KDM4E inh: blocks human JMJD2E demethylase activity. B2RXH2. JMJD2E catalytic domain, FDH-coupled NADH fluorescence (FDH is formaldehyde dehydrogenase). Potency, µM (top dose mostly 57.1 µM), for inactives: top-dose activity change, negative = inhibition, hits mostly inhibitors. actives 1.6% (n = 230,000). AID 2147;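 further: 0% = wells with enzyme and -100% = buffer wells without enzyme; nearly all actives have a fitted effect of over 50% in size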
HTT ATP protect: protects HTT-Q103 PC12 cells, measured by ATP; PC12 HTT-Q103 induced, cytoprotection, ATP luminescence, 40 h; Potency, µM (doses to about 56.4 µM), for inactives: cytoprotection (ATP increase), hits mostly activators; actives 0.14% (n = 230,000); AID 1471; active means well fitted curve in the direction sought with a large enough effect; inconclusive means small, poorly fitted or top-dose-only effect, or another doubt; inactive means no such curve, though single readings can be large; an effect the other way counts as inactive or inconclusive; further: % of control where 0% means no effect; nearly all actives have a fitted effect of over 45% in size
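Stable PC12 Q103-GFP cells in serum-supplemented, phenol red-free DMEM; induction by tebufenozide at 100 nM final; compound dose series; cell viability quantified luminescently from ATP.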
HPGD inh: HPGD (human) dehydrogenase inhibition; Potency, µM, without a hit: at the top dose activity change, negative = inhibition, most hits filed as inhibitors; actives 4.3% (n = 150,000); purified HPGD, NADH fluorescence kinetic, PGE2 substrate; further: on the % scale 0 is the no-effect control and ±100 the full control effect
Target sequence (P15428 whole entry, looked up): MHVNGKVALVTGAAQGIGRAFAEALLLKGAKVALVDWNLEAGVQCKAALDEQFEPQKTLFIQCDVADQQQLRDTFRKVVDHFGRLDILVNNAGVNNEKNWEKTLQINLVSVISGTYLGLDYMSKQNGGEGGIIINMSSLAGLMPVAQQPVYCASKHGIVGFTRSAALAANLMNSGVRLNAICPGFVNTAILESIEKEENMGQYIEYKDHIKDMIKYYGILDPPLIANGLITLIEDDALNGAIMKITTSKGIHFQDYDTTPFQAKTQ
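NADH formation kinetics: reaction with 30 uM PGE2 and 1 mM NAD+ (final), 20 nM enzyme, Tris-HCl pH 8 with Tween 20, after 15 min compound preincubation at room temperature. Fluorescence change, last versus first of five reads.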
HTT aggregate: reduces HttQ103-GFP aggregates in PC12 cells | actives 1.1% (n = 220,000) | PC12 HttQ103-GFP aggregates, Acumen cytometry, 40 h | AID 1688 | Potency, µM (highest dose often 46.1 µM), for inactives: top-dose activity change, negative = inhibition, actives largely listed as inhibitors; active means well fitted curve in the direction sought with a large enough effect; inconclusive means small, poorly fitted or top-dose-only effect, or another doubt; inactive means no such curve, though single readings can be large; an effect the other way counts as inactive or inconclusive; further: on the % scale 0 is the no-effect control and ±100 the full control effect; nearly all actives have a fitted effect of over 60% in size
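Steps: seed 1500 PC12 HTTQ103-GFP cells/well; add tebufenozide, 100 nM final; add compound titration; add ATPLite reagent; quantify GFP aggregates by laser scanning cytometry.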
ALDH1A1 block: ALDH1A1 (human) enzyme inhibition | P00352 | Purified ALDH1A1, NADH fluorescence, propionaldehyde substrate | Potency, µM (top dose mostly 75.3 µM), for inactives: top-dose activity, negative = inhibition, usual class: inhibitors | actives 7.3% (n = 220,000);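 further: plate controls were no enzyme wells and a reference inhibitor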
Target sequence (P00352 whole entry, looked up): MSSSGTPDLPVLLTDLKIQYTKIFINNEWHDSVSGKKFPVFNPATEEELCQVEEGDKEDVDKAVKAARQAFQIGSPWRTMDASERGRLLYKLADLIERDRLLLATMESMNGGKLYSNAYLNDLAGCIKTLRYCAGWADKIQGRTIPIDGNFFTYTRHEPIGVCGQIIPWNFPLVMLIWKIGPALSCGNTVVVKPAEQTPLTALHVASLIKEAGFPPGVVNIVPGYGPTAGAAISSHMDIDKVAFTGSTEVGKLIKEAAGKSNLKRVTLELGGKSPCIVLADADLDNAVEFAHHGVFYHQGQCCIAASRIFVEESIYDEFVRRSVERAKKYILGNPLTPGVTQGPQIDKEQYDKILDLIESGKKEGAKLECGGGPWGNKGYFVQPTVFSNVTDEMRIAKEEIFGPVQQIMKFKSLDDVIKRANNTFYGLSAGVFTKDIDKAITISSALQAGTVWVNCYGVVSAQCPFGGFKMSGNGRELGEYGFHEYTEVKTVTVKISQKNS
Lamin A splicing: modulators of lamin A splicing. HeLa LMNA splicing GFP/RFP minigene ratio, 48 h. Potency, µM (series often up to 46.1 µM), for the others: at the top dose ratio change, negative = inhibition, actives largely listed as inhibitors. actives 0.01% (n = 200,000); active means well fitted inhibition curve with a large enough effect in the signal ratio, with a control signal flat, not every such curve was filed as active; inconclusive means small, poorly fitted or top-dose-only effect, or effect the other way, or a change in a side signal; the % refers to the signal ratio; further: on the % scale 0 is the no-effect control and ±100 the full control effect
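Read-out is the ratio of GFP to DsRed2 object intensity, acquired by 488 nm laser-scanning cytometry on HeLa lamin A-EGFP minigene reporter cells. Compound incubation 48 hrs at 37 °C in Opti-MEM with 2% FBS; DMSO 0.5% final.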
* hit, by the source's call; ? = inconclusive; . = not tested or not shown; [ ] = dose if it differs, or a comment. Unless noted, the call rests on the fitted dose curve; in most records, active means well fitted inhibition curve with a large enough effect (not every such curve was filed as active); inconclusive means small, poorly fitted or top-dose-only effect, or another doubt; inactive means no such curve, though single readings can be large or run the other way. Potency means the concentration at half of the fitted maximal effect.

SMILES | KDM4E inh | HTT ATP protect | HPGD inh | HTT aggregate | ALDH1A1 block | Lamin A splicing
COc1cccc(N2CCN(CC(=O)c3c[nH]c4ccc(OC)cc34)CC2C)c1 (centres undefined) | ? | -18%[0.074 µM] | ? | 35µM* | ? | 3%
CCOC(=O)C1(Cc2ccc(Cl)cc2)CCN(C(=O)c2cscn2)CC1 | -13% | -6%[10 µM] | . | 3%[9.22 µM] | ? | .
COc1cccc(C2C(C(C)=O)=C(O)C(=O)N2CCNCCO)c1 (centres undefined) | 0% | 22%[10 µM] | . | 14%[9.22 µM] | -7% | 23%[46 µM]
O=C(CN(c1ccc(Cl)cc1)S(=O)(=O)c1ccc(Cl)c([N+](=O)[O-])c1)NCCc1ccccc1 | 1% | 12% | . | 11% | 25µM* | .
CCOC(=O)N1CCC(n2c(SCC(=O)NCCC3=CCCCC3)nc3ccccc3c2=O)CC1 | 2% | -22% | -9% | ? | 13µM* | ?
COc1ccc(NCC(=O)Nc2ccc(C#N)cc2)cc1Cl | 5% | -3% | -16% | 17%[9.22 µM] | 10µM* | 0%
Oc1ccccc1NCC(O)Cn1ccc2ccccc21 (centres undefined) | ? | -17% | . | 23% | 14µM* | 10%
Cc1cc(C2C(C#N)=C(N)SC(N)=C2C#N)c(C)s1 | -9% | -1% | 20µM* | -20% | 25µM* | 4%
COc1ccc(-c2cc3nc(C)c(CCC(=O)N4CCN(c5ccccn5)CC4)c(C)n3n2)c(OC)c1 | 13µM* | -32% | . | -12% | 196% | ?
O=C(CSc1nnc(Nc2ccccc2)s1)Nc1cccc(S(=O)(=O)N2CCCCC2)c1 | 1% | -34%[10 µM] | -16% | 4% | -6% | ?
O=c1[nH]c(=O)n(CCO)c2nnn(Cc3ccccc3)c12 | 0% | 0% | 28µM* | -3% | -9% | -10%
CC#CCOCC/C=C1/c2ccccc2C(OC)C1C (centres undefined) | . | -23%[10 µM] | . | . | -8%[13.5 µM] | .
COCC(C)NC(=O)NC(=O)c1ccc(Cl)cc1 (centres undefined) | -5% | -24%[0.074 µM] | -2% | 0% | 4% | -12%
CC1CCN(C(=O)c2cc(F)c(F)cc2Cl)CC1 | 3% | -2%[10 µM] | 13µM* | -10% | 3% | -9%
CC1C[N+](=C2C=C(N3CCOCC3)CC(C)(C)C2)CC(C)O1 (centres undefined) | 25µM* | 2%[10 µM] | . | 23%[9.22 µM] | . | .
CC(=C1C(=O)c2ccccc2C1=O)N1CCc2ccccc2C1 | 4% | 11% | -13% | -29% | 8.9µM* | -2%
CCN1CCCc2cc(CN(CCN3CCOCC3)C(=S)Nc3ccc(OC)c(OC)c3)ccc21 | -5% | -72% | . | 1% | 3.2µM* | 8%[46 µM]
COc1ccc(NC(=O)CSC2=Nc3ccccc3C3=NC(CCC(=O)NCc4cccs4)C(=O)N23)cc1 (centres undefined) | . | . | . | . | . | -6%[46 µM]
CCOC(=O)NC(=O)CSc1nnnn1-c1ccccc1 | 11% | -3% | -2% | -9% | ? | 8%
CCCc1cc(=O)[nH]c(SCc2cc(Cl)ccc2OC(F)F)n1 | 8% | ? | 14µM* | 3% | -1% | 5%
CN1CC[C@@]2(CCCN(C(=O)c3cccc(F)c3)C2)C1 | . | 4% | -1% | . | 3% | .
CCOC(=O)[C@@H](O)Cc1cnc2ccccc2n1 | . | -27%[10 µM] | 0% | . | -14%[13.5 µM] | .
CN(C)c1ncc2nc(-c3ccccc3)c(=O)n(Cc3ccc(F)cc3)c2n1 | . | -60% | . | . | ? | 11%
COc1ccc(CCNC(=O)c2ccc(Cl)c(S(=O)(=O)N(C)c3ccccc3)c2)cc1 | 1% | 0%[10 µM] | -15% | -3% | 0% | ?
CNC1=C(Cl)C(=O)c2ccncc2C1=O | ? | -79% | -3% | . | -8% | .
SMILES | KDM4E inh | HTT ATP protect | HPGD inh | HTT aggregate | ALDH1A1 block | Lamin A splicing
c1ccc(-c2nnc3sc(-c4csc5c4CCCC5)nn23)cc1 | -6% | -18%[10 µM] | 11µM* | ? | 7.9µM* | 12%
CCC(=O)n1nc(-c2ccco2)nc1SCc1ccccc1 | 1% | -53% | 13µM* | -11% | ? | 21%
CC(C)n1c(N2CCN(CC(=O)NCc3cccs3)CC2)nc2ccccc21 | -4% | -8%[10 µM] | -11% | ? | 10µM* | -19%
CCOC(=O)c1c(NC(=O)COc2cccc3c2CCN(CC)C3=O)sc2c1CCC2 | 4% | . | ? | 14% | 6% | 5%
CCC(=NCCN1CCNCC1)C1=C(O)CC(C)(C)CC1=O | -5% | -10%[10 µM] | -2% | -17% | ? | 1%
N[C@H]1CCN(O)C1=O | -28% | ? | -10% | . | -4% | .
N#C/C(=C\c1ccc(N2CCOCC2)o1)C(=O)NCCc1ccccc1 | 40µM* | 10%[10 µM] | . | 4%[9.22 µM] | ? | 8%[46 µM]
COc1ccc(C(=O)NCc2nnc(SCC(=O)NCc3ccc(F)cc3)o2)cc1 | -4% | -2% | -14% | 5% | ? | 4%
CCn1c(C)nc2cc(S(=O)(=O)C(F)(F)C(F)C(F)(F)F)ccc21 (centres undefined) | 2% | -37% | ? | 7.1µM* | -1% | ?
CCOc1cc(/C=N/n2cnnc2)ccc1OS(=O)(=O)c1ccc(C)cc1 | -25% | -37%[1.9 µM] | . | -2%[9.22 µM] | 22µM* | -2%[46 µM]
Cc1ccc(C)n1-c1ccc(C(=O)N/N=C/c2ccncc2)cc1 | -26% | -52% | . | 24% | 18µM* | 2%[46 µM]
Cc1nnc(SCc2nc3sc4c(c3c(=O)[nH]2)CCCC4)n(N)c1=O | -9% | -1%[10 µM] | . | -5%[9.22 µM] | 22µM* | ?
COc1ccccc1CN=Cc1[nH]c2ccc(Br)c(Cl)c2c1O | -22% | -17% | 13µM* | ? | 0.79µM* | -10%
O=C(O)CS(=O)CC(=O)Nc1cccc(C(F)(F)F)c1 (centres undefined) | 1% | 1% | . | 15% | 1.8µM* | .
O=C(OCc1ccc2c(c1)OCO2)c1cccc(S(=O)(=O)N2CCCCC2)c1 | -4% | 1% | ? | -5% | 7.1µM* | 23%
Cc1ccccc1-n1nnnc1SCC(N)=O | -2% | -11% | -16% | 20% | ? | 3%
CCCCc1cc2c(cn1)=C(OC(=O)c1cccs1)C(C)(OC(=O)CC)C(=O)C=2 (centres undefined) | -2%[11.4 µM] | -35%[10 µM] | -8% | . | 3.2µM* | ?
CCOC(=O)CCN1C(=O)[C@H]2[C@H]3[C@H](O)[C@H](O)C/C(=N/OC/C=C(\C)CCC=C(C)C)[C@@H]3CC[C@@H]2C1=O | . | 4%[10 µM] | . | . | 7%[13.5 µM] | .
CSCCCNC(=S)N(C)CC(=O)Nc1ccc(C)cc1 | 5% | -10%[10 µM] | . | 15% | -12% | .

High-throughput results (PubChem)
